Only some compounds are listed: those with a hit (about 2.6% of all), similar ones and a draw of the others.
LMP1 NFkB inh = inhibitors of Epstein-Barr LMP1-induced NF-kappaB reporter; LMP1-induced NF-kappaB luciferase reporter cells, luminescence; inhibition, % at 12.5 µM; actives 0.69% (n = 350,000); AID 504558; in the data active means inhibition above about 41%
HSP90 refold inh = blocks HSP90-mediated luciferase refolding in reticulocyte lysate | actives 0.91% (n = 290,000) | inhibition, % at 5.6 µM | Rabbit reticulocyte lysate, luciferase refolding luminescence, 3 h;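 active means inhibition above the screen-wide mean plus 3 SD, computed separately per campaign, cut at about 16% in these data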;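 further: inhibitors lower the luminescence because luciferase stays unfolded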
aDG glyco act = alpha-DG glycosylation activation. Pro5-aDG cells, alpha-DG glycosylation AlphaScreen (IIH6); 0% Pro5, 100% B10-LARGE cell signal. activation, % at 10 µM. actives 0.22% (n = 360,000). AID 624168;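 active means activation of at least 8% versus controls, or a plate z-score of at least 8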;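 further: Pro5 are CHO cells carrying HIG-tagged alpha-DG that lacks glycosylation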
TROY NFkB inh = inhibitors of TROY-dependent NF-kB signaling | actives 0.98% (n = 360,000) | inhibition, % at 10 µM | Q293 LMP1-TROYcd NF-kB luciferase reporter, 4 h;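 active means compounds whose plate-normalised and pattern-corrected inhibition of the luciferase reporter signal at the single screening dose is 50% or more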
LGR2 inh = blocks bursicon-induced cAMP signaling via Drosophila LGR2; HEK293 LGR2, CRE-luciferase, bursicon-stimulated, 4 h; inhibition, % at 9.99 µM; actives 0.35% (n = 380,000); AID 720647;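 active means drop in luminescence signal, shown as inhibition above about 50% in the replicate tests, limit read from the data, passing the limit was not always enough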;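 further: agonist challenge used bursicon conditioned medium at about half maximal strength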
TWEAK Fn14 block = blocks TWEAK-Fn14 interaction in a reporter cell assay; AID 1159606; inhibition, % at 10 µM; actives 2% (n = 360,000); TWEAK-stimulated Fn14 reporter cells, luciferase luminescence, 8 h; in the data active means inhibition above about 50%
Large screens that a line does not name were inactive.

Clc1cccc(Cc2c(-c3ccco3)nc3ccc(Br)cn23)c1	none (no result: LMP1 NFkB inh, HSP90 refold inh, LGR2 inh)
CN(c1ccccc1)S(=O)(=O)c1ccc(C(=O)NCCc2ccc(F)cc2)cc1	none
Cc1[nH]c2ccccc2c1/C=C/c1nc2ccccc2c(=O)n1CCO	TROY NFkB inh 55
CCOC(=O)C(=Cc1c[nH]c2ccc(S(=O)(=O)N(C)C)cc12)C(=O)OCC	TWEAK Fn14 block 66
COc1cc(NC(=O)COc2ccc(Cl)cc2)ccc1-c1cc2ccccc2oc1=O	TWEAK Fn14 block 59
CCOC(=O)C(=CNc1ccc2c(c1)CCN2C(C)=O)C(=O)OCC	LMP1 NFkB inh 49.3 (no result: LGR2 inh)
CC(=O)Nc1ccc(S(=O)(=O)NCCC(=O)OCc2nnc(-c3ccccc3)o2)cc1	none (no result: HSP90 refold inh)
COc1cc(C(=O)Nc2nc3ccc(C)cc3s2)ccc1OCc1c(C)noc1C	TWEAK Fn14 block 50 (no result: LGR2 inh)
Cc1cccc(C(=O)Oc2ccc(/C=N/NC(=O)c3ccccc3O)cc2)c1	none
CCn1c(SCC(=O)Nc2nc(-c3ccc(C)cc3)cs2)nnc1-c1ccccc1O	TROY NFkB inh 50 (no result: LGR2 inh)
Fc1cccc(-c2cc3nc4c(c(N5CCC6(CC5)OCCO6)n3n2)CCCC4)c1	TWEAK Fn14 block 54 (no result: LGR2 inh)
Cc1ccc(NC(=O)c2cccc(S(=O)(=O)N(C)c3ccccc3)c2)cc1S(=O)(=O)N1CCOCC1	TWEAK Fn14 block 54
O=S(=O)(N/N=C\c1c(F)cccc1Cl)c1ccc(Cl)cc1	none (no result: LGR2 inh)
Cc1nc(-c2cccc(NC(=O)c3ccc(-n4nccc4C)cc3)c2)cs1	TROY NFkB inh 60, TWEAK Fn14 block 74 (no result: HSP90 refold inh)
COC(=O)N1C(=O)[C@@](c2ccc(OC)cc2)(C(C)C)N1C(=O)OC	TWEAK Fn14 block 57
C[C@@H]1CN([C@H](C)CO)C(=O)c2cc(C#Cc3ccccc3)cnc2O[C@@H]1CN(C)C(=O)CN(C)C	none (no result: LMP1 NFkB inh, HSP90 refold inh, aDG glyco act, TROY NFkB inh, TWEAK Fn14 block)
CO[C@H]1CN(C)C(=O)c2cc(NS(=O)(=O)c3cn(C)cn3)ccc2OC[C@@H](C)N(Cc2cccc(F)c2)C[C@@H]1C	none (no result: LMP1 NFkB inh, HSP90 refold inh, aDG glyco act, TROY NFkB inh, TWEAK Fn14 block)
Cc1ccc2cc(CN(Cc3ccco3)C(=O)NCc3ccccc3)c(=O)[nH]c2c1C	TROY NFkB inh 50 (no result: LGR2 inh)
CC(=O)N(C)C[C@H]1Oc2cc(C#CC(C)(C)O)ccc2S(=O)(=O)N([C@@H](C)CO)C[C@@H]1C	none (no result: LMP1 NFkB inh, HSP90 refold inh, aDG glyco act, TROY NFkB inh, TWEAK Fn14 block)
Cc1c(C)n(Cc2ccccc2)c2ncnc(Cl)c12	TWEAK Fn14 block 64.9
Cc1ccc(Cl)cc1Nc1nc(-c2sc(NC(=O)c3ccco3)nc2C)cs1	none
CCN(CC)CCN(Cc1cc2cc(C)cc(C)c2[nH]c1=O)C(=S)NCc1ccco1	none
Cc1ccc(-c2nc(N)sc2-c2ccc(C)cc2)cc1	none
CCC1(O)C(=O)OCc2c1cc1n(c2=O)Cc2cc3cc(O)ccc3nc2-1 (stereo not drawn)	LMP1 NFkB inh 86.3, TROY NFkB inh 76.4, LGR2 inh 94.9, TWEAK Fn14 block 70.4 (no result: HSP90 refold inh)
O=C(NCCc1ccc(F)cc1)NC12CC3CC(CC(C3)C1)C2	none
CCOC(=O)/C(C#N)=C/c1c[nH]c2ccccc12	none
COCC(=O)Nc1ccc2c(c1)C(=O)N(C)[C@H]1CC[C@@H](CC(=O)NCc3ccccc3F)O[C@@H]1CO2	none (no result: LMP1 NFkB inh, HSP90 refold inh, aDG glyco act, TROY NFkB inh, TWEAK Fn14 block)
COc1ccc(S(=O)(=O)N(C)C[C@H]2Oc3ccc(NC(=O)Nc4ccc(C(F)(F)F)cc4)cc3C(=O)N([C@H](C)CO)C[C@@H]2C)cc1	TWEAK Fn14 block 58 (no result: HSP90 refold inh)
Cc1ccc(C(=O)Nc2cccc(C(=O)O)c2)cc1S(=O)(=O)N1CCCCC1	LMP1 NFkB inh 44 (no result: LGR2 inh)
O=C(O)CSc1nnc(-c2ccccc2)c(-c2ccccc2)n1	none
COc1cccc(C(C)(O)c2nc(-c3cccc(C#N)c3)cs2)c1 (stereo not drawn)	TWEAK Fn14 block 51.7 (no result: LMP1 NFkB inh, HSP90 refold inh)
CC(C)NC(=O)c1c(O)c2cccc3c2n(c1=O)CCC3	none
O=C(Oc1ccc(C(=S)N2CCCCC2)cc1)c1ccccc1	none
COCC#Cc1cnc2c(c1)C(=O)N([C@@H](C)CO)C[C@H](C)[C@@H](CN(C)Cc1ccc(-c3ccccc3)cc1)O2	none (no result: LMP1 NFkB inh, HSP90 refold inh, aDG glyco act, TROY NFkB inh, TWEAK Fn14 block)
Oc1ccc(Cl)cc1Cc1cc(Cl)ccc1O	TROY NFkB inh 54, TWEAK Fn14 block 54 (no result: LGR2 inh)
Nc1ccc(OC(=O)Nc2ccc(O)cc2)cc1	TWEAK Fn14 block 66
CCn1c(/C=C/c2ccc(O)c(O)c2)nc2ccccc2c1=O	LGR2 inh inconclusive
Cc1cccc(S(=O)(=O)Nc2nc3ccccc3nc2Nc2ccc3c(c2)OCO3)c1	TROY NFkB inh 64
CCOC(=O)CCSc1nc(C)c2cc(C)c(C)cc2n1	TWEAK Fn14 block 81.5 (no result: TROY NFkB inh, LGR2 inh)
C=C1[C@@H](O)[C@H](CC(C)C)N(Cc2ccccc2Br)S1(=O)=O	TWEAK Fn14 block 79 (no result: HSP90 refold inh)
C=CCN1C(=O)N(/C=C/C)c2cccc3cccc1c23	TROY NFkB inh 56 (no result: LGR2 inh)
CN(Cc1ccccc1)C(=O)c1ccc(NC(=O)Cc2ccc(NC(=O)C3CCN(C(=O)CCc4ccccc4)CC3)cc2)cc1	none (no result: HSP90 refold inh)
CS(=O)(=O)c1ccc(S(=O)CC(=O)OCc2ccccc2)c([N+](=O)[O-])c1 (stereo not drawn)	LMP1 NFkB inh 49.0, TROY NFkB inh 56.5, TWEAK Fn14 block 89.6 (no result: LGR2 inh)
c1cc2cc(-c3c(-c4ccc5c(c4)OCO5)noc3-c3ccsc3)ccc2[nH]1	none
